Most compounds without a hit are left out; they make up all but 3.7% or so of the library.
TMEM16A act: mouse TMEM16A channel activation, primary screen; B-score at 10 µM; HEK293 TMEM16A/YFP-H148Q/I152L, iodide quench fluorescence; active compounds read low; AID 623877; Q8BHY3; 0.3% of 340,000 active;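 active means fluorescence-ratio B-score plate-corrected deviation score at least 3 library SD below zero, with starting fluorescence score within 5 deviations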;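 further: channel opened by trigger with iodide after compound preincubation; score built on the fluorescence ratio of max minus min over baseline; more negative score means more quench and so TMEM16A activation or potentiation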
Target sequence (Q8BHY3 whole entry, looked up): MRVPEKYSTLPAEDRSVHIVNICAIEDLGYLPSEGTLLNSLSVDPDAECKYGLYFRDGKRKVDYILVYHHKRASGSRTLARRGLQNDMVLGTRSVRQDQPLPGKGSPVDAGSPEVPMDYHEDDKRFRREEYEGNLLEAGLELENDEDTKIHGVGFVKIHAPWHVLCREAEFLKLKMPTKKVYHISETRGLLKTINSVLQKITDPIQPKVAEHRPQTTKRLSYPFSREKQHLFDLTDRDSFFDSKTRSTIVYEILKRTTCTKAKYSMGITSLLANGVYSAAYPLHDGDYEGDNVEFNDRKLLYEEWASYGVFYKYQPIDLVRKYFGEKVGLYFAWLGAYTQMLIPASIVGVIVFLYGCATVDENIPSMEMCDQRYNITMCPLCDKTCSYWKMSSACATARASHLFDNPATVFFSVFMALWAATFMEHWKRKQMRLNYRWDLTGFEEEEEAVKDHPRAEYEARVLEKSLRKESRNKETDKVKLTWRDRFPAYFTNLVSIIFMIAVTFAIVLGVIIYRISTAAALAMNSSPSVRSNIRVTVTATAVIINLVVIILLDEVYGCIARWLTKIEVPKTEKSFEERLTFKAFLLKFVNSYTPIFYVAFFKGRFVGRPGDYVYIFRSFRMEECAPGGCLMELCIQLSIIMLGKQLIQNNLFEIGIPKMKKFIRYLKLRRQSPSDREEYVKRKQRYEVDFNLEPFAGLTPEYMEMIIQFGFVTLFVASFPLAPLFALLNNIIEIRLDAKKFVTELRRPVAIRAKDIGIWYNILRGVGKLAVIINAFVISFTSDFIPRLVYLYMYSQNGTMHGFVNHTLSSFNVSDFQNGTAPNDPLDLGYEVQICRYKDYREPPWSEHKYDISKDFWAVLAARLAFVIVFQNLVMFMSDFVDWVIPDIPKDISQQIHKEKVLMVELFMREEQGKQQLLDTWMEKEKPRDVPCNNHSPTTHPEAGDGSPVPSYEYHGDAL
CHT inh: human CHT choline transport inhibition. Q9GZV3. CHT-expressing cells, membrane potential dye, choline response; active compounds read low. B-score at 10 µM. 0.86% of 310,000 active;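 active means B-score over 3 SD under the library average, and starting fluorescence ratio not unusually high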;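 further: choline stimulus applied at its EC90 after an EC20 pre-addition; B-score computed on integrated fluorescence ratio after choline addition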
GPR7 antag: human neuropeptides B/W receptor 1 antagonism | P48145 | GPR7-expressing cells, fluorescence antagonist assay | inhibition, % at 4.4 µM | 1.1% of 290,000 active; in the data active means inhibition above about 16%, passing the limit was not always enough;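 further: cells stimulated with the agonist NPW; 0% = agonist with vehicle and 100% = vehicle without agonist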
TMEM16A inh: inhibitors of mouse TMEM16A calcium-activated chloride channel; Q8BHY3; HEK293 TMEM16A/YFP iodide influx fluorescence, ionomycin; normalized B-score (activity score, 25-100; higher = stronger inhibition) at 10 µM; 1.2% of 310,000 active;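 active means ratio plate-corrected score three or more library SD toward inhibition, starting fluorescence score within five deviations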;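 further: score derived from kinetic fluorescence span divided by baseline fluorescence per well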
CHT PAM: human CHT allosteric activation | AID 488977 | Q9GZV3 | B-score at 10 µM | 0.49% of 310,000 active | CHT-expressing cells, membrane potential dye, choline EC20; active compounds read high; LV-AA mutant CHT in HEK293 cells;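 active means initial fluorescence not abnormally high and integrated response B-score, plate-corrected, over 3 SD above library mean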
Kir21 inh: Kir2.1 (mouse) channel inhibition. HEK293-Kir2.1, FluxOR thallium flux fluorescence; active compounds read low. B-score at 10 µM. 0.85% of 310,000 active. AID 1672;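 active means fluorescence ratio B-score at or below minus 3 SD of library scores, with starting-brightness B-score within 2 SD, cut at about -4.2 in these data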;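 further: channel flux triggered by added potassium and thallium sulfate stimulus; B-score of peak minus minimum fluorescence over baseline after thallium stimulus; more negative B-score means stronger Kir2.1 block with less thallium influx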
GPR7 antag conf: confirmation of human GPR7 antagonists; 52% of 2,400 active; GPR7-expressing cells, calcium fluorescence antagonist mode; shares compounds with GPR7 antag; inhibition, % at 4.4 µM; AID 1952; in the data active means inhibition above about 24%;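 further: stimulated with the GPR7 agonist NPW; 0% = agonist plus vehicle and 100% = vehicle alone without agonist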
MCHR1 antag: antagonizes human MCHR1, a GPR7 antagonist counter-screen; shares compounds with GPR7 antag; 62% of 2,400 active; inhibition, % at 4.4 µM; MCHR1-expressing cells, fluorescence antagonist assay; AID 2148; in the data active means inhibition above about 22%;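 further: 0% = vehicle with agonist and 100% = vehicle without agonist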
Numbers without * were called inactive; i = inactive; nt = no result given.

SMILES | TMEM16A act | CHT inh | GPR7 antag | TMEM16A inh | CHT PAM | Kir21 inh | GPR7 antag conf | MCHR1 antag
CC(=O)NCCn1c(SCc2cc(F)ccc2F)nc2ccccc2c1=O | i | i | 33* | i | i | -1.4 | -5 | -3
CC(C)c1onc(C(=O)N2CCCCCC2)c1[N+](=O)[O-] | i | i | -6 | i | i | -0.41 | nt | nt
O=C(CN1CCCCC1)N/N=C/c1ccccc1Br | i | i | 30* | i | i | 0 | -4 | -6
CC1(C)C2CCC(C2)C1(C)NC(=O)CNCC1CCCCC1 (stereo not given) | i | i | 33* | i | i | -2.4 | 38* | 22*
Clc1cccc(-c2nnc(SCc3nc4ccccc4[nH]3)n2Cc2ccco2)c1 | i | i | -18 | i | i | 0.3 | nt | nt
CC(C(=O)Nc1ccc(S(=O)(=O)N2CCOCC2)cc1)N1C(=O)C2CC=CCC2C1=O (stereo not given) | i | i | 0 | i | i | -0.03 | nt | nt
CC1(C)NC(=O)N(CC(=O)N2CCN(c3cccc(Cl)c3)CC2)C1=O | i | nt | nt | nt | nt | nt | nt | nt
Clc1ccc2c(NCc3ccco3)ncnc2c1 | i | i | 23* | i | i | 0.16 | 6 | 16
CCC(Oc1ccccc1)C(=O)Nc1nc2c(s1)C(=O)CC(C)(C)C2 (stereo not given) | i | i | 0 | i | i | 0.56 | nt | nt
CCOC(=O)c1cc(-c2ccccc2C)n(CC2CC(c3ccc(OC)cc3)=NO2)n1 (stereo not given) | i | nt | nt | nt | nt | nt | nt | nt
Cc1cc(NCc2ccccc2)nc2ccccc12 | i | i | 6 | i | i | -2.1 | nt | nt
Cc1ccc(C)c(N2CCN(CCCNC(=O)CCC(=O)N3CCOc4ccc(Cl)cc43)CC2)c1 | nt | i | 29* | i | i | -7.4 | 50* | 79*
COC(=O)CNC(c1ccccc1)c1cc(C)ccc1NC(=O)CNC(=O)OCc1ccccc1 (stereo not given) | i | i | 39* | i | i | -2.1 | 29* | 18
CCN(Cc1ccccc1)C(c1ccccn1)c1nnnn1C(C)(C)CC (stereo not given) | i | i | 22* | i | i | -2.2 | 25* | 56*
Cn1c(=O)c(C(=O)COC(=O)c2cc(C3CC3)nc3ccccc23)c(N)n(Cc2ccccc2)c1=O | nt | i | 10 | i | i | nt | nt | nt
O=CN1CCCN(Cc2nc(-c3cccc(Cl)c3)no2)CC1 | i | i | -6 | i | i | 4 | nt | nt
COc1ccc(NS(=O)(=O)c2cccc(C(=O)NCCCN3CCOCC3)c2)cc1 | i | i | nt | i | i | -0.5 | nt | nt
C=C(CCC(=O)c1ccccc1)C(=O)c1ccccc1 | i | i | 46* | i | i | -1.9 | 86* | 78*
COc1ccc(C(CNC(=O)C2COc3ccccc3O2)N2CCCC2)cc1 (stereo not given) | i | nt | nt | nt | nt | nt | nt | nt
O=C(O)[C@H]1CCCC[C@H]1C(=O)Nc1ccc(S(=O)(=O)N2CCCCC2)cc1 | i | i | 23* | i | i | 0.42 | -17 | -5
Cc1ccc(Cl)cc1NC(=O)c1cc2ccccc2cc1O | i | i | 25* | i | i | -0.55 | 54* | 53*
O=C(c1cc(COc2c(F)cccc2F)on1)N1CCN(C2CCCCC2)C(=O)C1 | i | i | -2 | i | i | 0.78 | nt | nt
COc1ccc(C)cc1-n1nnnc1SCC(=O)NC1CCCC1 | i | nt | nt | nt | nt | nt | nt | nt
CC(=O)c1cccc(CN2CCCC(CCC(=O)NCc3ccccc3F)C2)c1 (stereo not given) | i | i | -12 | i | i | 0.7 | nt | nt
COc1ccc(-c2nnn(CC(=O)NCc3ccc4c(c3)OCO4)n2)cc1OC | i | i | 22* | i | i | -0.58 | 0 | 2
SMILES | TMEM16A act | CHT inh | GPR7 antag | TMEM16A inh | CHT PAM | Kir21 inh | GPR7 antag conf | MCHR1 antag
CCOc1ccc(/C=N/NC(=S)NC2CC3CC2C2C=CCC32)cc1 (stereo not given) | i | i | -13 | i | i | -0.24 | nt | nt
COc1ccc(OC)c(C(c2nnnn2C2CCCC2)N2CCN(c3ccccc3)CC2)c1 (stereo not given) | i | i | 31* | i | i | 0.09 | 24* | 41*
COc1ccc2c(Cl)c(C(=O)NN3CCN(C)CC3)sc2c1 | i | i | 2 | i | i | 0.02 | nt | nt
COc1cc2cc(CCCOC(=O)CCCC(=O)O)oc(=O)c2cc1OC | i | nt | nt | nt | nt | nt | nt | nt
COc1ccc(C(=O)Nc2ccc(S(=O)(=O)Nc3cnc4ccccc4n3)cc2)cc1 | i | i | -20 | i | i | -0.54 | nt | nt
CC(C)N(c1ccccc1)c1ccc(NC(=O)COC(=O)CCN2C(=O)c3cccc([N+](=O)[O-])c3C2=O)cc1 | i | i | 29* | i | i | 0.54 | 74* | 60*
CC1(C)CC(NC(=O)c2cccc(S(=O)(=O)N(Cc3ccccc3)c3ccccc3)c2)CC(C)(C)N1 | i | i | nt | i | i | -1.6 | nt | nt
CC(=O)N1c2ccc(S(=O)(=O)N3CCCCC3)cc2CC1C(=O)NCc1ccccc1C (stereo not given) | i | i | -1 | i | i | 1.7 | nt | nt
O=C(Nc1ccc(S(=O)(=O)N2CCCCC2)cc1)c1ccc(CN2CCOCC2)cc1 | i | i | 60* | 100* | i | -1.6 | 62* | 83*
CC(C)CNS(=O)(=O)c1ccc(CCC(=O)N2CCN(c3ccc(F)cc3)CC2)cc1 | i | i | 30* | i | i | 0.36 | 7 | 42*
O=c1cc(N2CCOCC2)[nH]c(=O)n1-c1ccc(Br)cc1 | i | i | 25* | i | i | 0.58 | -12 | 8
NC(=O)C1CCN(C(=O)/C(=C/c2ccccc2)NC(=O)c2ccccc2)CC1 | i | i | -15 | i | i | -1.4 | nt | nt
CN(C1CCCCC1)S(=O)(=O)c1ccc(C(=O)N2CCN(c3nc4ccccc4s3)CC2)cc1 | i | i | 22* | i | i | 1.5 | 17 | 44*
COc1ccc(OC)c(S(=O)(=O)Nc2cc(Cl)cc(Cl)c2)c1 | i | i | 7 | i | i | 0.06 | nt | nt
Cc1cc(C)n2nc(C(=O)OCC(=O)N3C(C)CCCC3C)nc2n1 (stereo not given) | i | i | nt | i | i | 0.09 | nt | nt
O=c1[nH]c(=S)[nH]c2c1CN(Cc1ccc(F)cc1)CC2 | i | i | 30* | i | i | 0.98 | -5 | -5
Cn1nc(C(F)(F)F)c(/C=N/OC(=O)c2ccccc2)c1Cl | i | i | -5 | i | i | -1.2 | nt | nt

High-throughput results from PubChem.
